About 2,100 (0.53%) of roughly 400,000 compounds were called active. About 14% were inconclusive and are not listed. No rule for the calls is given here. The entries come from a sample that favours actives as a whole.

Sequence of Ataxin-2 (Homo sapiens) (Q99700 whole entry): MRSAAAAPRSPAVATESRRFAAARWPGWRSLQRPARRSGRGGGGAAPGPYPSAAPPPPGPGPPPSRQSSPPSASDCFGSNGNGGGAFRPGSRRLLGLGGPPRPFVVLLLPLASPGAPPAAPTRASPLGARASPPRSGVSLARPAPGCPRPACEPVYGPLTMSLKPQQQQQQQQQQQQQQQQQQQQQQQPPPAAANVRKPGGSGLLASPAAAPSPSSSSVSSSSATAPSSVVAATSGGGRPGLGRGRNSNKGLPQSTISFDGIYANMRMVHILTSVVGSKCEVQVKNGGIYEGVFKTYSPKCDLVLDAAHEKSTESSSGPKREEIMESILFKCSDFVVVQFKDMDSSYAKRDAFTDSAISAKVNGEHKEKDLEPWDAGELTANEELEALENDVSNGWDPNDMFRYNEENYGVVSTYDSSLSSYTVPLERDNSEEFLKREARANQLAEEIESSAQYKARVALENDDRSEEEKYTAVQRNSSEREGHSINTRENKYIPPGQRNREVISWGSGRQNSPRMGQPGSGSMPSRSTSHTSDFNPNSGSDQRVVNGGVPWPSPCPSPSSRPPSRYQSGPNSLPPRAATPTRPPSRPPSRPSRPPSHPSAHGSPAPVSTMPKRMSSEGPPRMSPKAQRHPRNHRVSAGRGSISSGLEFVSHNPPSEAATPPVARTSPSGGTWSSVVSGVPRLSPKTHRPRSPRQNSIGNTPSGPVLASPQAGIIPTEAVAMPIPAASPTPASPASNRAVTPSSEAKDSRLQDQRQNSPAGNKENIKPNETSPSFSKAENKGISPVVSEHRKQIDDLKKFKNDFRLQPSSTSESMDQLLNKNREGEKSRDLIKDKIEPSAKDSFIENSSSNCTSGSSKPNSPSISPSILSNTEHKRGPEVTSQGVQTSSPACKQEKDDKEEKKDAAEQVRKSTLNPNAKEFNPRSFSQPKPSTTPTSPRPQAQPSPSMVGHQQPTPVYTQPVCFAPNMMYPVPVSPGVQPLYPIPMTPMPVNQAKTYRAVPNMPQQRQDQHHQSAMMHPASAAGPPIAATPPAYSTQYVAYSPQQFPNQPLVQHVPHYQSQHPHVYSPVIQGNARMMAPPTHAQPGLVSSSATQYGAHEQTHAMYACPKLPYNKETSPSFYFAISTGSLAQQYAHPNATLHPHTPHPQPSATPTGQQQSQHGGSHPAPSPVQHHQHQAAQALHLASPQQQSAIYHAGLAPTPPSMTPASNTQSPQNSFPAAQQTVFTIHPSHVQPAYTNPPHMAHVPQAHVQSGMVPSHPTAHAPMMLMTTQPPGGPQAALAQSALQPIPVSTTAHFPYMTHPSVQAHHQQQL

The experiment addresses Ataxin-2 (Homo sapiens) (UniProt Q99700). Kind of experiment: qHTS for Inhibitors of ATXN expression. The experiment is classed as functional. Background: In qHTS, concentration-response curves come from the screen itself.
For the molecule `CC[C@H](CO)Oc1cc(NCc2cccc(N)c2)c2ncn(C(C)C)c2c1`, the Potency was 31.6 µM (active).
Regarding `Cc1ccc(C(=O)NCCC(C)C)cc1NC(=O)c1nsc2ccccc12`, the Potency was 25.1 µM (active).
Consider `CC(NC(=O)OCc1ccccc1)C(=O)Oc1cc2oc(=O)cc(-c3ccccc3)c2cc1Cl` (stereo not given), for which the Potency result is “inactive”.
For the molecule `CC(=O)n1cc(C(C[N+](=O)[O-])SCCN)c2ccccc21` (stereo not given), the Potency was 22.4 µM (active).
`Nc1nc(O)c(CCCOc2ccc(NC(=O)CBr)cc2)c(-c2ccccc2)n1`: the Potency is 25.1 µM (active).
On to `O=c1cc(Cl)c(-c2ccccc2)nn1Cc1ccc(Cl)cc1`, for which the Potency entry is “inactive”.
For `Cc1cc2oc(=O)cc(CN3CCOCC3)c2cc1Cl` the value was “inactive”; for `Cc1nnc(NC(=O)CSc2nnc(-c3ccco3)n2C(C)C)s1`, “inactive”.
As to `COc1ccc2[nH]c(CN3CCN(CCC(C)C)C(CCO)C3)c(C)c2c1` (stereo not given), the Potency result was “inactive”.
For `COCCNc1oc(/C=C/c2cccs2)nc1S(=O)(=O)c1ccccc1`, the Potency entry is “inactive”.
For the molecule `N#Cc1cc(-c2ccccc2)[nH]c1-c1nccc2ccccc12`, the Potency entry is “inactive”.
As for `OCCC1CN(C2CCN(c3ccccc3F)CC2)CCN1Cc1ccccc1` (stereo not given), the Potency entry is “inactive”.
For the molecule `O=C(c1ccco1)N1CCN(Cc2cc(=O)oc3cc(O)ccc23)CC1`, the Potency entry is “inactive”.
Turning to `CCO/C=C1/C(=O)N(c2ccc(OC)cc2)C(=O)c2ccccc21`, the Potency result is “inactive”.
Turning to `CCCc1c(-c2ccc(Cl)cc2)ncn1Cc1ccccc1OC`, the Potency is 44.7 µM (active).
Regarding `Cc1ccc(S(=O)(=O)N2CCCc3cc(NS(=O)(=O)c4ccccc4)ccc32)cc1`, the Potency was 39.8 µM (active).
As to `Cc1cc(Sc2nc(NC(C)(C)C)nc(N3CCOCC3)n2)nc(Cl)n1`, the Potency entry is “inactive”.
`COc1ccc(C2CC(c3cccc(F)c3)=NN2c2ccc(S(N)(=O)=O)cc2)cc1` (stereo not given): the Potency result was “inactive”.
In the case of `Cc1c(O)ccc2c(-c3ccccc3)cc(=O)oc12`, the Potency entry was “inactive”.
With `CCCC[n+]1c2ccccc2cc2ccccc21`, the Potency entry is “inactive”.
Regarding `FC(F)(F)c1cccc(NC(S)=NCc2ccc(Cl)cc2)c1`, the Potency entry is “inactive”.
For the molecule `CCOC(=O)Cc1csc(NC(=O)COc2ccc3c(C)cc(=O)oc3c2)n1`, the Potency entry was “inactive”.
For `C(=C/c1[nH]ccc2c3ccccc3nc1-2)/c1ccc2c(c1)OCO2`, the Potency entry was “inactive”.
Take `Cc1cc(N=Nc2ccc(C)c(N=Nc3cc(C)c(N)cc3N)c2)c(N)cc1N`: the Potency is 39.8 µM (active).
The value for `CCOc1ccc(Nc2oc(/C=C/c3cccc(OC)c3)nc2C#N)cc1` was “inactive”; that for `Cc1ccc(S(=O)(=O)N[C@@H](Cc2ccccc2)C(=O)N2CCC[C@@H]2C(=O)O)cc1` was “inactive”; that for `NC(c1csc(NC(=O)Nc2cccc(C(F)(F)F)c2)n1)C1CCCCC1` (stereo not given) was 28.2 µM (active).
For the molecule `C[C@H](CO)N1C[C@H](C)[C@@H](CN(C)S(=O)(=O)c2ccc(-c3ccccc3)cc2)OCc2cn(nn2)CCCC1=O`, the Potency result is “inactive”.
For the molecule `CCOC(=O)c1cnn2c(O)cc(C)nc12`, the Potency entry is “inactive”.
For the molecule `Cc1cccc(OCC(O)Cn2c(=N)n(CCN3CCCCC3)c3ccccc32)c1` (stereo not given), the Potency was 39.8 µM (active).
In the case of `CCOc1ccccc1-n1c(C)cc(C=O)c1C`, the Potency entry is “inactive”.
For `Cc1ccc(S(=O)(=O)NCCC(=O)Oc2ccc3ccc(=O)oc3c2)cc1`, the Potency result was “inactive”.
Take `COc1ccc2cc3cc(C(=O)Nc4ccc5c(c4)OCO5)oc3nc2c1`: the Potency is 22.4 µM (active).
As to `COc1ccc(-c2cc(C(F)(F)F)n3ncc(C(=O)N4CCc5ccccc5C4)c3n2)cc1`, the Potency entry was “inactive”.
With `CC(C)=CCC/C(C)=C/CNC(=O)CC1C[C@H](C(=O)N2CCOCC2)[C@@]2(C)c3[nH]c4ccccc4c3CCN2C1=O` (stereo not given in full), the Potency was 31.6 µM (active).
Turning to `NC(Cc1ccc([N+](=O)[O-])cc1)=NOC(=O)C(c1ccccc1)c1ccccc1`, the Potency is 25.1 µM (active).
Turning to `COc1ccc2nc(Nc3ccccc3)sc2c1`, the Potency result was “inactive”.
As for `Cc1cccn2c(Nc3ccc4c(c3)OCCO4)c(-c3ccc(Br)o3)nc12`, the Potency is 39.8 µM (active).
Take `CCN1CCN(Cc2c(O)ccc3c2O/C(=C\c2ccc(C)cc2)C3=O)CC1`: the Potency entry was “inactive”.
With `CSc1nc(N2CCN(c3ccccc3Cl)CC2)c2ccccc2n1`, the Potency result is “inactive”.
For `COC(=O)[C@@]1(Cc2ccc(F)cc2)[C@H]2c3cc(C(=O)N4CCCC4)n(Cc4ccccc4)c3C[C@H]2CN1C(=O)c1ccccc1` the value was 25.1 µM (active); for `CCOC(=O)c1cc2c(=O)n3ccccc3nc2n(CCOC)/c1=N\C(=O)C(C)(C)C`, “inactive”; for `CCc1ccc(-c2cc(C(F)(F)F)n3nc(C(=O)Nc4c(C)nn(Cc5ccccc5Cl)c4C)cc3n2)s1`, “inactive”.
As for `CCCn1nc(NC(=O)C(C)(C)C)c2cc3cc(OC)ccc3nc21`, the Potency result was “inactive”.
Turning to `COC(=O)c1ccc(CSc2nc(C(F)F)cc(C)c2C#N)o1`, the Potency result is “inactive”.
Take `Cc1ccc(S(=O)(=O)NCCc2cn3nc(C)c(C)nc3n2)cc1C`: the Potency result was “inactive”.
Take `COc1cccc(-c2ccc3c(N)c(C(=O)NCc4ccc(Cl)cc4)sc3n2)c1`: the Potency result is “inactive”.
The value for `CCCc1ccc(C(=O)NNc2cc(Cl)ccc2Cl)cc1` was “inactive”; that for `Cc1cc(/C=C(/C#N)c2nc3ccccc3[nH]2)c(C)n1-c1ccccc1C(=O)O` was “inactive”.
For `COc1ccc(OC)c(S(=O)(=O)Nc2ccc3c(c2)OCCO3)c1` the value was “inactive”; for `NC(=O)c1cc(S(=O)(=O)N2CCCCC2)cs1`, “inactive”.
For the molecule `COCCNC(=S)N/N=C/c1ccc2c(c1)OCCO2`, the Potency entry is “inactive”.
For `Fc1ccc(-n2cc(-c3ccccc3)c3c(S)ncnc32)cc1` the value was 39.8 µM (active); for `N#CC1=C(N)OC2=C(CC/C2=C\c2ccccc2Cl)C1c1ccccc1Cl` (stereo not given), “inactive”; for `O=C(c1nnsc1[S+]([O-])c1ccc(Cl)cc1)N1CCOCC1` (stereo not given), 20 µM (active).
In the case of `COc1cc(S(=O)(=O)Nc2ccc3c(c2)C(=O)N(C)C3=O)ccc1NC(C)=O`, the Potency result was “inactive”.
As for `O=C(NC(=S)N1CCN(c2ccc(Cl)cc2[N+](=O)[O-])CC1)c1cccs1`, the Potency is 17.8 µM (active).
Consider `CCCCCn1c(-c2cccc(C)c2)nc2ccccc21`, for which the Potency was 35.5 µM (active).
Consider `CC1(C)CC2CC(C)(CN2C(S)=Nc2ccccc2)C1` (stereo not given), for which the Potency result was “inactive”.
On to `c1cncc(Nc2c3ccccc3nc3ccccc23)c1`, for which the Potency entry is “inactive”.
The value for `CCc1cccc(NC(=O)CCS(=O)(=O)c2ccc(Br)cc2)c1` was “inactive”.
For `COc1ccc(CC(N)c2csc(NC(=O)Nc3ccc(C(C)C)cc3)n2)cc1` (stereo not given), the Potency is 39.8 µM (active).
`COC(=O)C1=C(C)N(Cc2ccccc2)C(NCc2ccccc2)=N[C@H]1c1cccc(F)c1`: the Potency was 31.6 µM (active).
For `CCOC(=O)c1c(NC(C)=O)sc2c(OCC(O)CNC(C)(C)C)c(Br)ccc12` (stereo not given), the Potency was 39.8 µM (active).
For the molecule `Cc1ccc(Nc2nc(NCC3CC3)nc3ccsc23)c(C)c1`, the Potency is 20 µM (active).
Regarding `CCOC(=O)c1cc2c(=O)n3cccc(C)c3nc2n(CCOC)/c1=N\C(C)=O`, the Potency result is “inactive”.
For the molecule `CC(=O)N1CCC(=NNc2ncc(C(F)(F)F)cc2Cl)CC1`, the Potency entry was “inactive”.
For `Cc1cccc2c1-c1sc(C(=O)Nc3nccs3)cc1CO2` the value was “inactive”.
Turning to `O=C(C1CCCO1)N1CCN(C(=O)C23CC4CC(CC(C4)C2)C3)CC1` (stereo not given), the Potency entry is “inactive”.
With `CCc1nnc(NC(=O)c2nc(S(=O)(=O)Cc3ccc(C)cc3)ncc2Cl)s1`, the Potency is 31.6 µM (active).
For `CC1CN(Cc2cc(=O)oc3cc(O)c(Cl)cc23)CC(C)O1` (stereo not given) the value was “inactive”.
In the case of `CCOC(=O)C1=C(C)c2ccccc2N(C(=O)OC)C1(C)C(=O)OCC` (stereo not given), the Potency was 35.5 µM (active).
Turning to `Cc1[nH]c2ccccc2c1C(=O)CN1C(=O)NC2(CCCCCC2)C1=O`, the Potency entry was “inactive”.
Regarding `Cc1cc(NC(=O)/C(C#N)=C/c2ccc(-c3ccc(SC(F)F)cc3)o2)n(-c2ccccc2)n1`, the Potency result was “inactive”.
On to `COc1ccc(C2=CSC3=NCCN23)cc1Br`, for which the Potency entry is “inactive”.
Take `COc1ccc(NC(=O)N(C)[C@H]2C[C@H]3c4[nH]c5ccc(-c6cccc(C)c6)cc5c4CCN3C[C@H]2[C@H](C)O)cc1`: the Potency is 39.8 µM (active).
On to `COc1ccc2oc(=O)c(C(=O)NC3CCCCCC3)cc2c1`, for which the Potency entry is “inactive”.
The value for `O=C1C=CC(=O)N1c1ccc2c(c1)C(NC(=O)C(F)(F)F)c1ccccc1-2` (stereo not given) was 25.1 µM (active); that for `CN(C)c1nc(-c2cccs2)cc(C(F)(F)F)c1C#N` was “inactive”.
The value for `O=C(/C(=C\c1ccccc1)c1nc2ccccc2[nH]1)c1ccc(Cl)cc1` was 15.8 µM (active).
`Cc1cccc(Cn2c(CN3CCC(C(=O)NCc4cccnc4)CC3)cc3ccccc32)c1`: the Potency was 22.4 µM (active).
Take `O=C(O)c1ccc2nc(-c3ccco3)c(-c3ccco3)nc2c1`: the Potency result was “inactive”.
The value for `N#Cc1cccc(Cn2cc(C(F)(F)F)ccc2=O)c1` was “inactive”; that for `Cc1cc(NC(=O)CN(C)S(=O)(=O)c2ccc3c(c2)CCCC(=O)N3)ccc1Br` was 31.6 µM (active); that for `N=C(NOC(=O)CCCOc1ccccc1)c1cccc(Br)c1` was “inactive”.
For `CC(C)Cn1c([N+](=O)[O-])nc2c1c(=O)[nH]c(=O)n2C` the value was 29.9 µM (active); for `CC(=O)c1ccc(Nc2cc(C)nc3c(C)cc(C)cc23)cc1`, 29.9 µM (active); for `NC(Cc1ccc(F)cc1)c1csc(Nc2nncc3ccccc23)n1` (stereo not given), 39.8 µM (active).
Take `COc1ccc(NC(=O)c2ccc(S(=O)(=O)C(F)F)cc2)c(OC)c1`: the Potency entry is “inactive”.
Take `Cc1nn(CCCC(=O)NCc2ccc(F)cc2)c(=O)c2nccn12`: the Potency entry is “inactive”.

These data come from ChEMBL document CHEMBL1201862, “PubChem BioAssay data set” (2004).
